This is a sample that favours compounds with a hit; in the whole collection about 1.3% have one here.
p53 reactivator: mutant p53 re-activation in reporter cells; H1299 p53-A138V BP100-luciferase reporter, luminescence, 24 h; Potency, µM (titrated, usually from 92.2 µM), inactives show top-dose activity change, positive = activation, hits mostly activators; 0.063% of 320,000 active; further: potency means the concentration at half of the fitted maximal effect; % of control where 0% means no effect; nearly all actives have a fitted effect of over 45% in size
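p53-null H1299 cells stably carrying temperature-sensitive p53-A138V and a BP100-luciferase reporter were pinned with compounds (4-point, 1:5 series) and held 24 hrs at 37 deg C. Luminescence was read 10 min after detection reagent.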
Mito fusion yeast: inhibitors of mitochondrial division or activators of mitochondrial fusion. S. cerevisiae fusion-defective mutant growth rescue, CellTiterGlo 48 h. Potency, µM (top dose mostly 46.1 µM), for inactives: at the top dose growth rescue (activation), actives largely listed as activators. 0.23% of 320,000 active. AID 485298; further: potency means the concentration at half of the fitted maximal effect; % of control where 0% means no effect; nearly all actives have a fitted effect of over 45% in size
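Yeast fusion mutant, YPEG (non-fermentable carbon), compound, 48 h at 37C non-permissive; CellTiterGlo added, 10 min RT, luminescence read. Rescued growth = division inhibition.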
TCR act: activators of T cell receptors. primary human leukocytes, anti-CD3, IL-2 HTRF, 48 h. Potency, µM (titrated, usually from 9.22 µM), without a hit: at the top dose activation of IL-2 secretion, actives largely listed as activators. 330,000 tested, under 10 active. AID 504894; further: % of control where 0% means no effect
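Human primary leukocytes + a-CD3 beads + cpd, 48 hr; IL-2 in supernatant by HTRF (ex 320nm / em 665nm). No co-stimulatory signal supplied.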
IL-2 act: IL-2 activation; activation, % (series mostly up to about 46 µM); AID 652025; IL-2 activation reporter assay, cell-based qHTS; stimulated with anti-CD3/CD4/CD28 beads; in transgenic mouse T cells; 0.065% of 360,000 active; in the data active means activation above about 50%; inconclusive means mostly about 30% to 49%; further: 0% is about no effect
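Screening format: compound pinned onto unstimulated transgenic mouse T cells, 60 min incubation, then anti-CD3/anti-CD4/anti-CD28 bead stimulation for 18 hours at 37 degrees C, followed by EGFP and DsRed detection.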
BRCA1 expr act: activators of BRCA1 expression; 1.1% of 380,000 active; AID 624202; MCF7-BRCA1-FFLuc reporter, luminescence, 48 h; response scale: scaled: vehicle 0%, 10 µM genistein 100%; Potency, µM (doses to about 46.1 µM), for inactives: top-dose activation, actives largely listed as activators; further: potency means the concentration at half of the fitted maximal effect; nearly all actives have a fitted effect of over 80% in size
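MCF7-BRCA1-FFLuc, 2000 cells/well; 2 h attach, 37 °C/5% CO2; compound 48 h; luciferase substrate 15 min; luminescence end-point. Norm. to genistein 10 microM max activation and DMSO; concentration-response curves fitted.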
* marks the source's active call; other numbers are inactive results; ? = inconclusive; . = not tested or not shown; [ ] = dose if it differs, or a comment. Unless noted, the call rests on the fitted dose curve; in most records, active means well fitted curve in the direction sought with a large enough effect; inconclusive means small, poorly fitted or top-dose-only effect, or another doubt; inactive means no such curve, though single readings can be large; an effect the other way counts as inactive or inconclusive.

SMILES	p53 reactivator	Mito fusion yeast	TCR act	IL-2 act	BRCA1 expr act
COC(=O)c1ccc(COC(=O)CCC(=O)c2cccs2)cc1	?	0.1%	5.8%[46.1 µM]	-4.2	10µM*
CN(Cc1ccc(F)cc1)C(=O)CNC(=O)c1cccs1	1.0%	-2.6%	5.5%	0.3	20.9%
O=C(CCN1C(=O)/C(=C/c2ccccc2Cl)SC1=S)N1CCOCC1	15.8µM*	-2.4%	-2.8%	-1.9	-53.4%
Cn1c2ccccc2c(=O)c2ccc(C#Cc3ccccn3)cc21	13.6%	-3.1%	-1.9%	0.0	11.2µM*
Cn1c2ccccc2c2nnc(SCCOc3ccccc3)nc21	.	.	.	.	38.3%
COc1ccc(CCn2c3c(c(=O)[nH]c2=S)CN(Cc2ccccc2)CN3)cc1OC	.	.	.	.	0.0%
CCN(CC1CCCO1)C(=O)c1cc(COc2cc(C)c(Cl)c(C)c2)on1 (stereo not given)	.	4.6%	2.1%	-1.3	6.31µM*
Clc1ccc(-n2nnc(-c3cccnc3Cl)n2)cc1Cl	20.4%	-5.1%	-2.7%	-0.5	3.98µM*
NC(=O)c1c(NC(=O)c2ccccc2)sc2c1CCN(Cc1ccccc1)C2	.	3.1%	0.7%	316.8*	16.9%
N/C(=N\OC(=O)/C=C/c1ccccc1)c1ccc(Cl)cc1	9.1%	11.0%	8.0%	4.1	48.9%
CN1CCN(C2=C(Cl)C(=O)N(Cc3ccccc3)C2=O)CC1	20µM*	-6.6%	2.6%	0.3	9.7%
Clc1ccc(N2CCN(Cc3cc4ccccn4n3)CC2)cc1	.	23.1µM*	.	.	.
O=C(COC(=O)c1ccccc1Oc1ccccc1)Nc1ccc(Br)cc1	.	.	.	.	0.0%
Cc1ccc(Oc2ccc(NC(=O)c3ccco3)cc2)cc1	13.7%	6.6%	-3.8%	1.8	11.2µM*
Cc1ccc(/C(N)=N/OC(=O)c2ccc3c(c2)OCO3)cc1	?	27.2%	0.7%[46.1 µM]	-3.4	?
CCOC(=O)c1c(C)[nH]c(C)c1S(=O)(=O)N1CCC(C(=O)Nc2ccccc2CC)CC1	.	.	.	.	10.1%
CN(c1ccccc1)S(=O)(=O)c1ccc(NC(=O)c2ccccc2)cc1	18.1%	22.4µM*	1.6%[46.1 µM]	-4.3	-1.3%
CCOC(=O)c1ccc(NC(=S)N2CCC(O)CC2)cc1	?	-0.1%	-5.4%[46.1 µM]	-3.7	12.6µM*
CC1=NN(C(N)=S)C(=O)C1N=Nc1ccc(S(N)(=O)=O)cc1 (stereo not given)	10.5%	-0.6%	.	0.3	25.9%
CCOc1ccc(N=C2NC(=O)S/C2=C\c2ccc(N(C)C)cc2)cc1	?	0.6%	-2.1%	9.4	3.16µM*
O=C(Nc1ccc2c(c1)OCO2)c1ccc2nc[nH]c2c1	13.2%	-1.3%	-6.7%	2.0	5.62µM*
COc1cc2c(NC3CCN(C)CC3)nc(N3CCCN(C)CC3)nc2cc1OCCN(C)CCN(C)C	.	.	.	.	11.1%
CC(C)(C)C(=O)Nc1nnc(SCc2cccc(F)c2)s1	?	5.3%	-24.1%	1.3	14.1µM*
Nc1nc2ccccc2cc1-c1cccs1	?	-18.0%	-5.0%	-0.3	3.16µM*
COc1ccc(OC)c(NC(=O)c2csc(Cl)c2OC)c1	7.6%	10µM*	-4.2%	-3.5	-23.3%
SMILES	p53 reactivator	Mito fusion yeast	TCR act	IL-2 act	BRCA1 expr act
Cc1ccc(COc2ccc3c(c2)OCO3)cc1	?	-1.8%	-2.7%	3.3	?
CC(C)C/C=C1\CCc2c([nH]c3ccccc23)C1=O	10.6%	4.8%	-3.3%	-2.3	8.91µM*
COc1cc2c(NC3CCN(C)CC3)nc(N3CCCN(C)CC3)nc2cc1OCC1CCCCN1 (stereo not given)	.	.	.	.	-55.2%
CCN1CCN(c2ccc(NC(=O)c3ccccc3F)cc2Cl)CC1	17.9%	-24.9%	-1.4%	2.4	7.08µM*
O=C(/C=C/c1cccc(Oc2ccccc2)c1)N1CCOCC1	19.9%	-2.3%	-7.5%	-3.2	8.91µM*
CCN(CC)c1ccc(/C=C/C2=C3C=CC=CC3NC=C2)cc1 (stereo not given)	.	.	.	.	50.0%
O=C(Cn1cnc2c(NCc3ccccc3)ncnc21)NCC1CCCO1 (stereo not given)	-4.9%	.	-5.8%[46.1 µM]	0.3	7.3%
O=c1c2ccccc2nc2c3ccccc3c(Cl)nn12	2.3%	12.5%	.	.	.
CC(=O)Nc1ccc(Nc2nc(Nc3ccc(Cl)cc3)nc(N3CCOCC3)n2)cc1	.	.	.	.	-18.3%
COc1ccc(N2C(=O)CS(=O)(=O)C23C(=O)N(Cc2ccccc2F)c2ccccc23)cc1Cl (stereo not given)	.	.	.	.	-11.4%
Cc1snc2sc(C(=O)c3ccc(F)cc3)c(N)c12	22.8%	-0.7%	3.7%	5.8	10µM*
Nc1[nH]ncc1N=Nc1ccc(Cl)cc1	3.0%	-1.2%	.	-1.5	11.2µM*
Clc1ccc(N2CCN(Cc3ccc(Br)o3)CC2)cc1	.	1.4%	-3.2%	-1.1	-12.0%
Cc1ccc([N+](=O)[O-])cc1S(=O)(=O)N(C(=O)c1ccncc1)c1ccc2oc3c(c2c1)CCCC3	-2.9%	12.6µM*	-7.0%	-1.8	-41.9%
CCOc1ccc(C(=O)CSc2nc3cc(C(=O)NC4CCCC4)ccc3c(=O)n2CC2CCCO2)cc1 (stereo not given)	.	.	.	.	0.0%
CCC(=O)c1ccc(N2CCN(C(=O)c3ccccc3F)CC2)c(F)c1	6.4%	10µM*	-31.4%	-1.4	0.0%
CCCCC(=O)Nc1ccc(C2C(=O)c3ccccc3C2=O)cc1	.	.	-3.7%	2.1	3.98µM*
Cc1cccc(NC(=O)CSc2nnc(-c3ccccc3)n2N)c1	1.1%	-5.0%	-4.9%	-1.0	12.2%
COc1ccc(S(=O)(=O)NCCc2sc(-c3cccnc3)nc2C)cc1	.	.	.	.	15.8%
CC(=O)c1sc(NC(=O)c2ccc(C)c(C)c2)nc1C	?	6.9%	-0.7%	1.1	?
CCC(=O)c1ccc(OCc2ccc(C(=O)OC)cc2)cc1	10.1%	-1.6%	-7.1%[46.1 µM]	-3.7	-16.4%
Cc1cc(NC(=O)NC(=O)c2cccc(OC(F)(F)C(F)F)c2)n[nH]1	15.0%	1.0%	-12.6%	-1.6	70.8%
CCC(C)c1ccc(O)c(NC(=O)c2cccnc2)c1 (stereo not given)	-2.4%	5.8%	-0.3%	0.8	-50.3%
CC(NC(=O)c1ccc([N+](=O)[O-])o1)C12CC3CC(CC(C3)C1)C2 (stereo not given)	-17.1%	14.1µM*	-14.6%	0.1	-66.7%
COc1ccc(NC(=O)CSc2nc(SC)ns2)cc1	?	4.2%	0.0%	-0.1	4.47µM*
SMILES	p53 reactivator	Mito fusion yeast	TCR act	IL-2 act	BRCA1 expr act
O=C(Cc1cccs1)N/N=C/c1ccco1	18.6%	-3.1%	-3.1%[46.1 µM]	-1.4	-0.3%
Clc1ccc(-c2ccc(CNCC3CCCO3)o2)cc1 (stereo not given)	4.7%	-4.4%	1.8%	-0.6	10µM*
CC(C)c1cc(C(=O)Nc2ccc3c(c2)OCO3)no1	?	1.5%	2.9%	-3.7	50.3%
Cc1ccc(S(=O)(=O)N2CCN(c3nc(-c4ncco4)nc4ccccc34)CC2)cc1	.	.	.	.	-29.6%
O=c1c2ccccc2sc2ccc(NCCCN3CCOCC3)cc12	.	.	-6.0%	-0.5	11.2µM*
Clc1ccc(-n2c(Cc3ccccc3)nnc2SCc2nc(-c3cccs3)no2)cc1	.	.	.	.	-7.4%
CCN(CC)C(=S)SCC(=O)c1ccc(F)cc1	16.4%	-1.4%	-2.6%	-0.1	3.16µM*
O=C(O)c1[nH]c2ccccc2c1NS(=O)(=O)c1ccc(F)cc1	1.5%	35.5µM*	-1.1%	0.9	-6.6%
O=C(CSc1nc2ccccc2c(=O)n1NC(=O)c1ccccc1)c1ccc(Cl)cc1	6.9%	5.3%	0.8%	-1.5	14.1µM*

From PubChem BioAssay
